Six compounds from PubChem BioAssay can be followed below.

Records with an inconclusive call do not appear. The source made the active and inactive calls.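 How the source made its calls, unless noted: active means normalized viability below 100% at a tested concentration; inactive means the rest.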

A short description of test [1]: viability loss in pontine glioma line – cell-based, SU-DIPG-XVII, MIPE5.0, CellTiter-Glo, qHTS, dose response (AID 1347060; cut-off not given, nearly all actives have AC50 up to about 26 µM;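 on AC50: cells exposed to compound for 48 hours before viability readout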). To be noted: CellTiter-Glo ATP luminescence.
Test [2] in a line: viability loss in pontine glioma line – cell-based, SU-DIPG-XIII, MIPE4.0, CellTiter-Glo, qHTS, dose response (AID 1347061; cut-off not given, nearly all actives have AC50 up to about 37 µM;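 further: cells exposed to compound for 48 hours before readout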). To be noted: CellTiter-Glo ATP luminescence.
The nature of test [3]: viability loss in pontine glioma line – cell-based, JHH-DIPG-1, MIPE4.0, CellTiter-Glo, qHTS, dose response (AID 1347062; cut-off not given, nearly all actives have AC50 up to about 27 µM;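 on AC50: cells exposed to compound for two days before readout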). To be noted: JHH-DIPG-1 viability, CellTiter-Glo ATP luminescence.
The nature of test [4]: viability loss in pontine glioma line – cell-based, SU-DIPG-IV, MIPE4.0, CellTiter-Glo, qHTS, dose response (AID 1347063; cut-off not given, nearly all actives have AC50 up to about 30 µM;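 further: compound exposure lasted 48 hours before the viability readout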). The note with it: CellTiter-Glo ATP luminescence.
A short description of test [5]: viability loss in pontine glioma line – cell-based, SU-DIPG-XXV, MIPE5.0, CellTiter-Glo, qHTS, dose response (AID 1347065; cut-off not given, nearly all actives have AC50 up to about 26 µM;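 further: cells exposed to compound for 48 hours before ATP readout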). To be noted: CellTiter-Glo ATP luminescence.
A short description of test [6]: growth inhibition of DIPG cells – cell-based, MIPE4.0 library, CellTiter-Glo luminescence, qHTS (AID 1347066; cut-off not given, nearly all actives have AC50 up to about 30 µM;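 further: cells exposed to compound for 48 hours before readout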). To be noted: SU-DIPG-VI viability, CellTiter-Glo ATP luminescence.
A short description of test [7]: compounds altering HSF1 focus formation in cells – imaging, Selleck Cancer Library (AID 1347162; in the data active means plate-normalised HSF1 focus index below about 0.46). To be noted: human cells, HSF1 nuclear foci imaging, at 10 µM; SSMD: measured here: HSF1 foci SSMD mean; cell count: measured here: cell number; plate-normalised HSF1 focus index: stronger effect = lower value.
Test [8] in a line: drug combination growth inhibition, ovarian cancer – cell-based, oncology-focused library, rucaparib conditional, profiling panel (AID 1508598). The note with it: patient-derived ovarian cancer cells, CellTiter-Glo viability, 144 h, stronger effect = lower value.
Test [9] is described as follows: growth inhibition of DIPG cells – cell-based, MIPE5.0 library, qHTS (AID 1347068; cut-off not given, nearly all actives have IC50 up to about 30 µM). To be noted: SU-DIPG-XXV viability.
Test [10] in a line: JHH-DIPG-1 glioma cell viability, MIPE5.0 library, CellTiter-Glo luminescence, qHTS (AID 1347067; cut-off not given, nearly all actives have AC50 up to about 26 µM;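 further: cells exposed to compound for 48 hours before readout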). To be noted: JHH-DIPG-1 glioma viability, CellTiter-Glo ATP luminescence.
The nature of test [11]: viability loss with induced miR-34 in A549 – imaging, A549 dox-inducible miR-34, nuclei and caspase counts, primary screen (AID 1347080;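 active means compounds whose cell count with miR-34 switched on is under 0.7 times the count with it off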). To be noted: A549 miR-34 inducible, Hoechst nuclei count, 48 h.
A short description of test [12]: MELAS cybrid and Rieske KO viability enhancers – cell-based, MELAS cybrids, Rieske KO mouse fibroblasts, CellTiter-Glo, primary screen (AID 1508586;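 active means mean z-score across replicates of 1.96 or higher in either the MELAS or the Rieske mutant cell line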;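 further: z relative to plate mean and SD of compound and empty wells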). The note with it: low glucose.

With `CCN1CCN(Cc2ccc(-c3cc4c(N[C@H](C)c5ccccc5)ncnc4[nH]3)cc2)CC1`, the concentration at half-maximal activity (AC50) was 14.8 µM (active) in test [1]; 5.26 µM (active) in test [2]; 13.2 µM (active) in [3]; 0.0469 µM (active) in test [4]; 18.6 µM (active) in test [5]; 23.5 µM (active) in [6]. The compound further gave an SSMD in test [7] of 1.68. Also, the cell count in test [7] worked out at 7280. The plate-normalised HSF1 focus index in test [7] was 1.06 (inactive). Moreover, the viability was 113% (inactive) in test [8] (at 0.000305 µM, OCI-C5x cells, with rucaparib 10 µM, 100% = cells with rucaparib alone); 121% (inactive) in test [8] (at 0.000305 µM, OCI-C5x cells, without rucaparib); 97.2% (active) in test [8] (at 0.000305 µM, OCI-P5x cells, with rucaparib 20 µM, 100% = cells with rucaparib alone); 117% (inactive) in [8] (at 0.000305 µM, OCI-P5x cells, without rucaparib); 110% (inactive) in test [8] (at 0.00122 µM, OCI-C5x cells, with rucaparib 10 µM, 100% = cells with rucaparib alone); 123% (inactive) in test [8] (at 0.00122 µM, OCI-C5x cells, without rucaparib). For the same compound, the viability is 100% (active) in test [8] (at 0.00122 µM, OCI-P5x cells, with rucaparib 20 µM, 100% = cells with rucaparib alone); 120% (inactive) in test [8] (at 0.00122 µM, OCI-P5x cells, without rucaparib); 110% (inactive) in [8] (at 0.00488 µM, OCI-C5x cells, with rucaparib 10 µM, 100% = cells with rucaparib alone); 127% (inactive) in test [8] (at 0.00488 µM, OCI-C5x cells, without rucaparib); 108% (inactive) in test [8] (at 0.00488 µM, OCI-P5x cells, with rucaparib 20 µM, 100% = cells with rucaparib alone); 118% (inactive) in test [8] (at 0.00488 µM, OCI-P5x cells, without rucaparib). In addition, the viability in test [8] (at 0.0195 µM, OCI-C5x cells, with rucaparib 10 µM, 100% = cells with rucaparib alone) is 109% (inactive); in test [8] (at 0.0195 µM, OCI-C5x cells, without rucaparib), 124% (inactive); in test [8] (at 0.0195 µM, OCI-P5x cells, with rucaparib 20 µM, 100% = cells with rucaparib alone) it was 98% (active); in test [8] (at 0.0195 µM, OCI-P5x cells, without rucaparib) it was 115% (inactive); in test [8] (at 0.0781 µM, OCI-C5x cells, with rucaparib 10 µM, 100% = cells with rucaparib alone) it was 106% (inactive); in test [8] (at 0.0781 µM, OCI-C5x cells, without rucaparib), 129% (inactive). Besides, the viability is 102% (inactive) in test [8] (at 0.0781 µM, OCI-P5x cells, with rucaparib 20 µM, 100% = cells with rucaparib alone); 123% (inactive) in test [8] (at 0.0781 µM, OCI-P5x cells, without rucaparib); 119% (inactive) in test [8] (at 0.313 µM, OCI-C5x cells, with rucaparib 10 µM, 100% = cells with rucaparib alone); 146% (inactive) in [8] (at 0.313 µM, OCI-C5x cells, without rucaparib); 98.7% (active) in test [8] (at 0.313 µM, OCI-P5x cells, with rucaparib 20 µM, 100% = cells with rucaparib alone); 112% (inactive) in [8] (at 0.313 µM, OCI-P5x cells, without rucaparib). In addition, the viability is 96.1% (active) in test [8] (at 1.25 µM, OCI-C5x cells, with rucaparib 10 µM, 100% = cells with rucaparib alone); 114% (inactive) in [8] (at 1.25 µM, OCI-C5x cells, without rucaparib); 90.3% (active) in test [8] (at 1.25 µM, OCI-P5x cells, with rucaparib 20 µM, 100% = cells with rucaparib alone); 118% (inactive) in test [8] (at 1.25 µM, OCI-P5x cells, without rucaparib); 70.8% (active) in test [8] (at 5 µM, OCI-C5x cells, with rucaparib 10 µM, 100% = cells with rucaparib alone); 117% (inactive) in test [8] (at 5 µM, OCI-C5x cells, without rucaparib). In addition, the viability in test [8] (at 5 µM, OCI-P5x cells, with rucaparib 20 µM, 100% = cells with rucaparib alone) was 64.4% (active); in test [8] (at 5 µM, OCI-P5x cells, without rucaparib), 105% (inactive).
On to `COc1nc(-c2ccc3c(c2)OCO3)n(-c2ccc(NC(=O)CSc3ccccc3)cc2)n1`, for which the compound was classed as inactive in [1], in test [2], in [3], in [4], in test [5] and in [6]. For the same compound, in test [9], the call was inactive. Besides, the SSMD in test [7] amounted to 0.993. The compound further showed a cell count in [7] of 6960. In addition, the plate-normalised HSF1 focus index in test [7] is 1.06 (inactive).
In the case of `Cn1c2cc(S(C)=O)sc2c2cnn(Cc3cccc(N)c3)c(=O)c21` (stereo unspecified), the result in test [1], in test [2], in test [3], in [4], in test [5] and in test [6] was inactive. Also, the outcome in test [10] and in test [9] was inactive.
Regarding `CCNC(=O)CCC/C=C\C[C@@H]1[C@@H](/C=C/C(O)CCc2ccccc2)[C@@H](O)C[C@@H]1O` (stereo partly specified), the compound was classed as inactive in [1], in test [2], in test [3], in [4], in test [5] and in test [6]. Moreover, the compound was called inactive in test [10] and in [9].
`COc1ccc(C2CC(c3ccccc3)=NN2c2ccc(S(N)(=O)=O)cc2)cc1` (stereo unspecified): the compound was called inactive in [1], in test [2], in test [5], in [6] and in [10]. Also, the AC50 was 4.69 µM (active) in test [3] and 16.6 µM (active) in test [4]. The SSMD in test [7] worked out at 2.07. Moreover, the cell count in test [7] came out at 7280. Moreover, in [7], the plate-normalised HSF1 focus index is 1.13 (inactive).
Turning to `Cc1cc(Nc2ncnc3ccc(-c4ccc(CNCCS(C)(=O)=O)o4)cc23)ccc1Oc1ccn2ncnc2c1`, the AC50 in [1] is 23.5 µM (active); in [2], 23.5 µM (active); in [3], 18.7 µM (active); in test [4], 14.8 µM (active); in test [5] it was 16.6 µM (active); in test [6] it was 16.6 µM (active). Besides, in test [10], the AC50 is 20.9 µM (active). The outcome in [9] was inactive. Further, the fold change in test [11] (stronger effect = lower value, cell number ratio, induced over uninduced) was 0.962 (inactive); in [11] (measured here: relative caspase fold change +Dox/-Dox) it was 1.06. In addition, the cell count in [11] (measured here: total cells with miR-34 induction, stronger effect = lower value) was found to be 7890; in test [11] (measured here: total cells without miR-34 induction), 8200. The z-score is 1.86 (inactive) in [12] (MELAS cybrid survival, CellTiter-Glo 48 h, stronger effect = higher value) and -0.462 in [12] (Rieske KO mouse fibroblast survival, CellTiter-Glo 72 h).
